This note sets out measurements from PubChem BioAssay (EPA / NIEHS).

The source made the active and inactive calls. Rule for the calls: active = hit-call score of the fitted dose curve at least 0.9, where 1 is the maximum; inactive = score below 0.9.

Read-out in this assay: C-C motif chemokine 2 (Homo sapiens) (UniProt P13500)
In words: BSK_KF3CT_MCP1: BioMAP Diversity Plus: KF3CT Assay for Monocyte Chemoattractant Protein 1 (MCP1/CCL2) Biomarker Activity (AID 2283073). As to conditions: primary human keratinocytes with fibroblasts; actives raise or lower the signal. On the procedure: BSK_KF3CT is a cell-based, multiplexed-readout assay that uses keratinocytes and foreskin fibroblasts, a human skin primary cell co-culture, with measurements taken at 24 hours after chemical dosing in a 96-well plate.BSK_KF3CT_MCP1 is an assay component measured in the BSK_KF3CT assay. It measures MCP-1 antibody related to regulation of gene expression using ELISA technology.Data from the assay component BSK_KF3CT_MCP1 was analyzed into 1 assay endpoint. This assay endpoint, BSK_KF3CT_MCP1, was analyzed with bidirectional fitting relative to DMSO as the negative control and baseline of activity. Using a type of binding reporter, gain or loss-of-signal activity can be used to understand changes in the signaling as they relate to the gene CCL2. Furthermore, this assay endpoint can be referred to as a primary readout, because this assay has produced multiple assay endpoints where this one serves a signaling function. To generalize the intended target to other relatable targets, this assay endpoint is annotated to the cytokine intended target family, where the subfamily is chemotactic factor.
The levels of cell surface (or secreted, indicated by the prefix "s") biomarker endpoints were measured by ELISA. Overt cytotoxicity to cells in confluent adherent cultures (all systems other than the BT system) was assessed by measuring total protein levels using sulforhodamine B (SRB) staining in parallel cultures at the time of biomarker measurements, indicated as SRB endpoints. For proliferation assays for adherent cell types, individual cell types are cultured at sub-confluence and relative cell numbers quantified by SRB staining at time points optimized for each system (48 h: 3C and CASM3C systems; 72 h: BT and HDF3CGF systems; 96 h: SAg system). SRB was performed by staining cells with 0.1% SRB after fixation with 10% TCA and reading wells at 560 nm.Viability and proliferation of PBMC (T cells) was quantified by Alamar Blue reduction for the SAg and BT systems. For PBMC viability (referred to as PBMC Cytotoxicity within the assay endpoint names), cells were plated (75,000/well in a 96-well plate) and then chemical samples added for 1 h before addition of activators, SEB and TSST-1 (20 ng/mL final concentration each). Cells were incubated for 90 h. Then, Alamar Blue (20 uL/well) (Invitrogen, Cat DAL1100) was added for 6 h, and the plates were read with a fluorescence microplate reader at 546/580 nm (excitation/emission). For PBMC proliferation, cells were plated and activated as above but incubated for only 16 h prior to addition of Alamar Blue. Plates were read after 6 h.
`CCCCOC(=O)CC(CC(=O)OCCCC)(OC(C)=O)C(=O)OCCCC`: the result was inactive. Same read-out and setting: the value for `CCCCCCCCOc1ccc(C(=O)c2ccccc2)c(O)c1` was “inactive”. On the same count and under the same terms, in the case of `CCN(CC)C(=O)c1cc(S(=O)(=O)Cc2ccccc2)c(N2CCC(c3ccccc3)CC2)cc1N(CC)CCN(C)C` it was “inactive”; in that of `COc1ccc2cc(S(=O)(=O)N[C@H](CC(=O)N[C@H](Cc3ccc(CN4[C@H](C)CCC[C@@H]4C)cc3)C(=O)N(C)C(C)C)c3ccc4c(c3)OCO4)ccc2c1`, “inactive”. Usually AC50 stands for the concentration giving half of the maximal activity seen. In the case of `CCOC(=O)O[C@H](C)OC(=O)c1ccc2c(c1)cc(C(=O)NC1CCN(C(C)C)CC1)n2Cc1cc(-c2ccc(Cl)s2)on1`, the AC50 is 5.86 µM (active). Still for that read-out and setting: the value for `CC(C)(c1cc(Br)c(O)c(Br)c1)c1cc(Br)c(O)c(Br)c1` was 4.16 µM (active). Regarding `O=c1c(-c2ccc(O)cc2)coc2cc(O)cc(O)c12`, the outcome was inactive.

For `O=C=NCCCCCCN=C=O`, the outcome was inactive.

Consider `Cc1occc1C(=O)Nc1ccc(C(=O)N2CCC(F)(F)/C(=C\C(=O)N3CCC(N4CCCCC4)CC3)c3ccccc32)cc1`, for which the result was inactive. For the compound `Cc1ccc(C(C)C)cc1`, the result was inactive. Regarding `CCCOC(=O)c1cc(O)c(O)c(O)c1`, the outcome was inactive. Regarding `O=C1CCC(C2CCCCC2)CC1`, the AC50 is 29.6 µM (active).

In the case of `OC12N=C(c3ccccc3)SC1Cc1cc(Cl)ccc12` (stereo not given), the result was inactive.

Turning to `O=CCCCC=O`, the AC50 was 32 µM (active).

As to `c1ccc2ccccc2c1`, the outcome was inactive. `O=c1[nH]sc2ccccc12`: the AC50 was 30.4 µM (active). For `COCC(C)OCC(C)OCC(C)O` (stereo not given), the outcome was inactive. The same measure, in the same setting: the value for `CO[C@H]1/C=C/O[C@@]2(C)Oc3c(C)c(O)c4c(O)c(c(/C=N/N5CCN(C)CC5)c(O)c4c3C2=O)NC(=O)/C(C)=C\C=C\[C@H](C)[C@H](O)[C@@H](C)[C@@H](O)[C@@H](C)[C@H](OC(C)=O)[C@@H]1C` was “inactive”. On the same count and under the same terms, in the case of `Clc1cc(Cl)c2c(c1)N=C1CCCCCN1C2` it was “inactive”; in that of `CC1(C)NC(=O)N(c2ccc([N+](=O)[O-])c(C(F)(F)F)c2)C1=O`, “inactive”. In the case of `CC[C@@H]1C[C@H](N(Cc2cc(C(F)(F)F)cc(C(F)(F)F)c2)C(C)=O)c2cc(C(F)(F)F)ccc2N1C(=O)OC(C)C`, the result was inactive. Consider `CCCCCCCCOC(=O)c1cc(O)c(O)c(O)c1`, for which the concentration at half-maximal activity (AC50) was 27.4 µM (active). With `CCCCCCCCCCCO`, the outcome was inactive.

As to `COc1cccc([C@H](O)C2CCN(CCc3ccc(F)cc3)CC2)c1OC`, the outcome was inactive. Take `CC(C)(C)c1csc(-c2cc3cc(OCc4ccccc4CC(=O)O)ccc3o2)n1`: the AC50 is 20 µM (active). As for `Oc1ccc2ccccc2c1`, the result was inactive. Consider `CCN(Cc1cccnc1)C(=O)c1cccc(Cl)c1[C@]1(C)C(=O)N(Cc2ccc(OC)cc2OC)c2ccc(Cl)cc21`, for which the result was inactive. Same read-out and setting: in the case of `CCO[Si](CCCNC(N)=O)(OCC)OCC` it was “inactive”. Regarding `Cc1cc(F)ccc1-c1cc(N2CC[C@@H](O)[C@H]2CO)ncc1N(C)C(=O)C(C)(C)c1cc(C(F)(F)F)cc(C(F)(F)F)c1`, the AC50 is 14.9 µM (active). As for `CCCCOC(=O)c1ccc(O)cc1`, the result was inactive. For the compound `Oc1ccccc1`, the outcome was inactive. For the compound `COc1cc(C(=O)NC2CCN(C)CC2)ccc1Nc1ncc2c(n1)N(C1CCCC1)CC(F)(F)C(=O)N2C`, the AC50 was 5.37 µM (active). As for `CC[C@H](NC(=O)c1cc(F)ccc1NS(=O)(=O)c1cccc2cccnc12)c1ccccc1`, the outcome was inactive. The same measure, in the same setting: in the case of `C[C@]12CC[C@@H]3c4ccc(O)cc4CC[C@H]3[C@@H]1CCC2=O` it was “inactive”. Same read-out and setting: the value for `Cc1ncc(CO)c(CO)c1O` was “inactive”. On to `CCCCCCCCCCCC[N+](C)(C)C`, for which the AC50 was 29.7 µM (active). As for `CC(O)CC(C)(C)O` (stereo not given), the result was inactive. As to `CCCCCCCC[Si](OCC)(OCC)OCC`, the result was inactive. Turning to `O=C(Nc1ccc(Cl)cc1)Nc1ccc(Cl)c(Cl)c1`, the result was inactive. Still for that read-out and setting: the value for `Cc1cn([C@H]2C[C@H](N=[N+]=[N-])[C@@H](CO)O2)c(=O)[nH]c1=O` was “inactive”.
